From PubChem BioAssay (NCI)
The panel holds about 83,000 compounds, 20% with a hit somewhere; the sample as a whole holds those more often.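 Assay: single dose, 48 h. Readout: percent growth (0 = no net growth; negative = cell death). Active: <10.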 Calls of active or inactive are those of the source.

Key:
Assay in all cases: NCI-60 one-dose screen, 48 h (100 = growth as untreated, 0 = no growth, -100 = all killed)
Settings in all cases: 10 µM unless noted
SR leukemia = system: SR leukemia
RPMI-8226 leukemia = system: RPMI-8226 leukemia
OVCAR-8 ovarian = system: OVCAR-8 ovarian
OVCAR-5 ovarian = system: OVCAR-5 ovarian
OVCAR-4 ovarian = system: OVCAR-4 ovarian
SK-OV-3 ovarian = system: SK-OV-3 ovarian
IGROV1 ovarian = system: IGROV1 ovarian
OVCAR-3 ovarian = system: OVCAR-3 ovarian
HS 578T breast = system: HS 578T breast
NCI/ADR-RES ovarian = system: NCI/ADR-RES ovarian

Measured: growth

C[C@H]1O[C@@H](O[C@H]2[C@@H](O)C[C@H](O[C@H]3[C@@H](O)C[C@H](O[C@H]4CC[C@]5(C)C6C[C@@H](O)[C@]7(C)[C@@H](C8=CC(=O)OC8)CC[C@]7(O)C6CC[C@@H]5C4)O[C@@H]3C)O[C@@H]2C)C[C@H](O)[C@@H]1O (stereo partly drawn)
active: SR leukemia -9.87% | RPMI-8226 leukemia -23.7% | OVCAR-8 ovarian -93.5% | OVCAR-5 ovarian -99.7% | OVCAR-4 ovarian -29.6% | SK-OV-3 ovarian -93.3% | IGROV1 ovarian -38.4% | OVCAR-3 ovarian -100% | HS 578T breast -9.01% | NCI/ADR-RES ovarian -87.7%

O=C(Nc1ccccc1OC(=O)c1ccccc1)c1ccccc1
inactive: SR leukemia 58.8% | RPMI-8226 leukemia 91.7% | OVCAR-8 ovarian 92.6% | OVCAR-5 ovarian 93.1% | OVCAR-4 ovarian 63.5% | SK-OV-3 ovarian 89.2% | IGROV1 ovarian 90.6% | OVCAR-3 ovarian 77.7% | HS 578T breast 101% | NCI/ADR-RES ovarian 87.8%

Cc1cc(Br)c(C)cc1Br
inactive: SR leukemia 83.7% | RPMI-8226 leukemia 103% | OVCAR-8 ovarian 101% | OVCAR-5 ovarian 103% | OVCAR-4 ovarian 103% | SK-OV-3 ovarian 92.7% | IGROV1 ovarian 137% | OVCAR-3 ovarian 103% | HS 578T breast 105% | NCI/ADR-RES ovarian 112%

COc1ccc(NS(=O)(=O)N2CCCCC2)cc1
inactive: SR leukemia 95.3% | RPMI-8226 leukemia 102% | OVCAR-8 ovarian 105% | OVCAR-5 ovarian 117% | OVCAR-4 ovarian 125% | SK-OV-3 ovarian 99.6% | IGROV1 ovarian 110% | OVCAR-3 ovarian 107% | HS 578T breast 108% | NCI/ADR-RES ovarian 116%

C1=C(Cc2ccccc2)n2cnc3ncnc(c32)S1
inactive: SR leukemia 36.8% | RPMI-8226 leukemia 28% | OVCAR-8 ovarian 73.5% | OVCAR-5 ovarian 70.5% | OVCAR-4 ovarian 40.1% | SK-OV-3 ovarian 19.7% | IGROV1 ovarian 86.8% | OVCAR-3 ovarian 15.8% | HS 578T breast 75.3% | NCI/ADR-RES ovarian 56.7%

Oc1ccc(/C=N/Nc2nc3ccccc3s2)c(O)c1
inactive: RPMI-8226 leukemia 37.4% | OVCAR-8 ovarian 26.6% | OVCAR-5 ovarian 47.1% | OVCAR-4 ovarian 21.5% | IGROV1 ovarian 22.3% | OVCAR-3 ovarian 18.6% | HS 578T breast 49.2%
active: SR leukemia 6.63% | SK-OV-3 ovarian 8.68%

CC(=O)N1N=C(c2ccc3c(c2)OCO3)CC1c1c(C)nn(-c2ccccc2)c1N(C)Cc1ccccc1 (stereo not drawn)
inactive: SR leukemia 67% | RPMI-8226 leukemia 58.8% | OVCAR-8 ovarian 76.7% | OVCAR-5 ovarian 97.1% | OVCAR-4 ovarian 66.3% | SK-OV-3 ovarian 84.2% | IGROV1 ovarian 51.5% | OVCAR-3 ovarian 79.4%

O=Cc1ncc(-c2ccc(C(F)(F)F)cc2)c(NC2CCCCCC2)n1
active: SR leukemia -29.1% [100 µM] | RPMI-8226 leukemia -35.1% [100 µM] | OVCAR-8 ovarian -68.2% [100 µM] | OVCAR-5 ovarian -91.8% [100 µM] | OVCAR-4 ovarian -73.8% [100 µM] | SK-OV-3 ovarian -13.7% [100 µM] | IGROV1 ovarian -68.3% [100 µM] | OVCAR-3 ovarian -94.5% [100 µM] | HS 578T breast -39.1% [100 µM]

CCN(CC)CCNCC(=O)Oc1ccc(/C=C/C(=O)CC(=O)/C=C/c2ccc(OC(=O)CNCCN(CC)CC)c(OC)c2)cc1OC
inactive: OVCAR-5 ovarian 36.6% | OVCAR-4 ovarian 44.3% | SK-OV-3 ovarian 27.3% | OVCAR-3 ovarian 13.3% | NCI/ADR-RES ovarian 71.6%
active: SR leukemia -1.72% | RPMI-8226 leukemia -46.2% | OVCAR-8 ovarian 3.99% | IGROV1 ovarian -24.5% | HS 578T breast -3.97%

CC(NC(N)=S)c1ccccc1 (stereo not drawn)
inactive: SR leukemia 100% | RPMI-8226 leukemia 116% | OVCAR-8 ovarian 106% | OVCAR-5 ovarian 97.5% | OVCAR-4 ovarian 106% | SK-OV-3 ovarian 99.3% | IGROV1 ovarian 110% | OVCAR-3 ovarian 111% | HS 578T breast 98.9% | NCI/ADR-RES ovarian 106%

O=C1C=CC(=O)N1c1ccccn1
inactive: SR leukemia 79.4% | RPMI-8226 leukemia 113% | OVCAR-8 ovarian 111% | OVCAR-5 ovarian 97.9% | OVCAR-4 ovarian 100% | SK-OV-3 ovarian 115% | IGROV1 ovarian 113% | OVCAR-3 ovarian 119% | HS 578T breast 97.4%

CC(C)=CCCC(C)c1ccc(C)c2c1OCN(CC1CCNCC1)C2 (stereo not drawn)
inactive: RPMI-8226 leukemia 23.7% | OVCAR-8 ovarian 75.3% | OVCAR-5 ovarian 81.1% | OVCAR-4 ovarian 91.7% | SK-OV-3 ovarian 87% | IGROV1 ovarian 78.7% | OVCAR-3 ovarian 77.2% | HS 578T breast 64.3%
active: SR leukemia -8.52%

[N-]=[N+]=NCc1ncc(-c2ccc(C(F)(F)F)cc2)c(NC2CCCCCC2)n1
active: SR leukemia 5.36% [50 µM]
inactive: RPMI-8226 leukemia 53.3% [50 µM] | OVCAR-8 ovarian 70.8% [50 µM] | OVCAR-5 ovarian 90.7% [50 µM] | OVCAR-4 ovarian 88.3% [50 µM] | SK-OV-3 ovarian 90.1% [50 µM] | IGROV1 ovarian 75.9% [50 µM] | OVCAR-3 ovarian 61.4% [50 µM] | HS 578T breast 83.1% [50 µM]

Cc1nn2c(/C=C3/C(=O)Nc4cc(Cl)ccc43)c(-c3ccccc3)nc2s1
active: RPMI-8226 leukemia -19.6% | OVCAR-8 ovarian -25.2% | OVCAR-4 ovarian -85.6% | IGROV1 ovarian -23.5% | OVCAR-3 ovarian -71.6% | HS 578T breast -0.41%
inactive: SR leukemia 15.1% | OVCAR-5 ovarian 52.8% | SK-OV-3 ovarian 73.6% | NCI/ADR-RES ovarian 24.2%

CCn1cnc(C[C@H](NC(=O)[C@H](CCCCNC(=O)Nc2cc(C(F)(F)F)cc(C(F)(F)F)c2)NC(=O)Nc2cc(C(F)(F)F)cc(C(F)(F)F)c2)C(=O)OC)c1
active: SR leukemia -29% [100 µM] | RPMI-8226 leukemia -42.4% [100 µM] | OVCAR-8 ovarian -9.32% [100 µM] | OVCAR-5 ovarian -67.9% [100 µM] | OVCAR-4 ovarian -17.2% [100 µM] | SK-OV-3 ovarian -23.7% [100 µM] | IGROV1 ovarian -23.5% [100 µM] | OVCAR-3 ovarian -90.2% [100 µM] | HS 578T breast -7.06% [100 µM]
inactive: NCI/ADR-RES ovarian 51.5% [100 µM]

COC(=O)C1=CCC(n2cnc3c(N)ncnc32)O1 (stereo not drawn)
inactive: SR leukemia 102% | RPMI-8226 leukemia 118% | OVCAR-8 ovarian 96.3% | OVCAR-5 ovarian 109% | OVCAR-4 ovarian 106% | SK-OV-3 ovarian 108% | IGROV1 ovarian 109% | OVCAR-3 ovarian 106% | HS 578T breast 110%

O=C(Nc1cccc(Cl)c1)Nc1cccc(Cl)c1
active: RPMI-8226 leukemia 3.08%
inactive: SR leukemia 66.4% | OVCAR-8 ovarian 77% | OVCAR-5 ovarian 86.8% | OVCAR-4 ovarian 62.4% | SK-OV-3 ovarian 93.4% | IGROV1 ovarian 91.4% | OVCAR-3 ovarian 15.1% | HS 578T breast 80.7% | NCI/ADR-RES ovarian 55.6%

CCOC(=O)OCC(=O)[C@@]1(O)CC[C@H]2[C@@H]3CCC4=CC(=O)CC[C@]4(C)[C@H]3[C@@H](O)C[C@@]21C
inactive: SR leukemia 109% | RPMI-8226 leukemia 64.3% | OVCAR-8 ovarian 94.5% | OVCAR-5 ovarian 83.2% | OVCAR-4 ovarian 104% | SK-OV-3 ovarian 68.4% | IGROV1 ovarian 87.5% | OVCAR-3 ovarian 112% | HS 578T breast 123%

COc1cnc2c(c1)C(=O)c1c-2n(CCCNC(C)C)c(=O)c2cc(F)ccc12
inactive: HS 578T breast 16%
active: SR leukemia -13.4% | RPMI-8226 leukemia -28.1% | OVCAR-8 ovarian -14.2% | OVCAR-5 ovarian -26.5% | OVCAR-4 ovarian -0.201% | SK-OV-3 ovarian -33.3% | IGROV1 ovarian -5.18% | OVCAR-3 ovarian -30.2% | NCI/ADR-RES ovarian -16.1%

Cc1onc(-c2ccccc2Cl)c1C(=O)N[C@@H]1C(=O)N2[C@@H]1SC(C)(C)[C@@H]2C(=O)O
inactive: SR leukemia 91.6% | RPMI-8226 leukemia 95.4% | OVCAR-8 ovarian 106% | OVCAR-5 ovarian 115% | OVCAR-4 ovarian 110% | SK-OV-3 ovarian 104% | IGROV1 ovarian 101% | OVCAR-3 ovarian 118% | HS 578T breast 114%

NS(=O)(=O)c1ccc(N2CC(c3nc4ccccc4[nH]3)CC2=O)cc1 (stereo not drawn)
inactive: SR leukemia 95.5% | RPMI-8226 leukemia 103% | OVCAR-8 ovarian 99.9% | OVCAR-5 ovarian 84.4% | OVCAR-4 ovarian 97.3% | SK-OV-3 ovarian 89.7% | IGROV1 ovarian 97.2% | OVCAR-3 ovarian 104% | HS 578T breast 98.2%

COc1cc(/C=C/C(=O)c2c(C)n([O-])c3ccc(Cl)cc3[n+]2=O)cc(OC)c1OC
active: IGROV1 ovarian -62.2%
inactive: SR leukemia 11.8% | RPMI-8226 leukemia 72.6% | OVCAR-8 ovarian 50.8% | OVCAR-5 ovarian 98.2% | OVCAR-4 ovarian 71% | SK-OV-3 ovarian 104% | OVCAR-3 ovarian 102% | HS 578T breast 70.5% | NCI/ADR-RES ovarian 73.5%

COc1ccc(C2=NN(C(C)=O)C(c3c(C)nn(-c4ccccc4)c3N3CCOCC3)C2)cc1 (stereo not drawn)
inactive: SR leukemia 90.5% | RPMI-8226 leukemia 97.9% | OVCAR-8 ovarian 94.4% | OVCAR-5 ovarian 97.6% | OVCAR-4 ovarian 89.5% | SK-OV-3 ovarian 80.4% | IGROV1 ovarian 103% | OVCAR-3 ovarian 104% | HS 578T breast 96.7%

Nc1c(C(=O)Nc2cccc(Cl)c2)sc2nc3c(cc12)C(O)CCC3 (stereo not drawn)
active: SR leukemia 8.19% | RPMI-8226 leukemia 6.38% | OVCAR-3 ovarian -33.4%
inactive: OVCAR-8 ovarian 36.8% | OVCAR-5 ovarian 51.2% | OVCAR-4 ovarian 52.7% | SK-OV-3 ovarian 35.4% | IGROV1 ovarian 31.1% | HS 578T breast 24.5%

O=C(Nc1ccccc1)c1cc(-n2cnc([N+](=O)[O-])c2)cc(-n2cnc([N+](=O)[O-])c2)n1
inactive: SR leukemia 84.2% | RPMI-8226 leukemia 86.1% | OVCAR-8 ovarian 92.7% | OVCAR-5 ovarian 109% | OVCAR-4 ovarian 100% | SK-OV-3 ovarian 104% | IGROV1 ovarian 126% | OVCAR-3 ovarian 105% | HS 578T breast 96.7% | NCI/ADR-RES ovarian 111%

O=C(N/N=C/c1cccc(O)c1)c1ccc(C(F)(F)F)nc1Nc1cccc(C(F)(F)F)c1
active: SR leukemia -38.7% | RPMI-8226 leukemia -37.2% | OVCAR-3 ovarian -12.2%
inactive: OVCAR-8 ovarian 18.1% | OVCAR-5 ovarian 34.3% | OVCAR-4 ovarian 10.5% | SK-OV-3 ovarian 24.6% | IGROV1 ovarian 15%

CN1C(=O)C(C2=NN(C=O)C(c3ccc(F)cc3)C2)C(=O)N(C)C1=O (stereo not drawn)
inactive: SR leukemia 101% | RPMI-8226 leukemia 95.8% | OVCAR-8 ovarian 98.9% | OVCAR-5 ovarian 97.1% | OVCAR-4 ovarian 102% | SK-OV-3 ovarian 94.6% | IGROV1 ovarian 104% | OVCAR-3 ovarian 99.9%
